# Assay results as given in ChEMBL document CHEMBL2218924, “A broad activity screen in support of a chemogenomic map for kinase signalling research and drug discovery” (Biochem J, 2013).
# Tests used:
# [1] = target: RAC-alpha serine/threonine-protein kinase (Homo sapiens) (UniProt P31749); conditions: at 1 µM
# [2] = target: RAC-alpha serine/threonine-protein kinase (Homo sapiens) (UniProt P31749); conditions: at 10 µM
# [3] = target: T1, 3-phosphoinositide-dependent protein kinase 1 (Homo sapiens) (UniProt O15530); conditions: at 10 µM
# T1 sequence (whole entry): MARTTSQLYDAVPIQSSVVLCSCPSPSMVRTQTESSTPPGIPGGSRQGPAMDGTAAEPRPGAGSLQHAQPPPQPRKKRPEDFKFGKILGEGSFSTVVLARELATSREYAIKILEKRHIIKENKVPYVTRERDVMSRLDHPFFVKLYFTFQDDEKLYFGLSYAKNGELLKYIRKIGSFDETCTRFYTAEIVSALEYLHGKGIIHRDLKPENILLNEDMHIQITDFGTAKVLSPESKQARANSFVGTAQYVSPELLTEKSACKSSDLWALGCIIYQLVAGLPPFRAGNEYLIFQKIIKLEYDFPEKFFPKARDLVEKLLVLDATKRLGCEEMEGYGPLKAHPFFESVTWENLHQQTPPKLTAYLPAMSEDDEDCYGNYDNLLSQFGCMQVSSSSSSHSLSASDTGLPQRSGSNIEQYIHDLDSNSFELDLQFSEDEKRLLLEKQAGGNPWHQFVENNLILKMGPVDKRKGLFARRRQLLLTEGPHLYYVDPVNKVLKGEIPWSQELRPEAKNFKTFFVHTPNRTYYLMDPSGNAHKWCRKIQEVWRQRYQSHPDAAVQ
# [4] = target: RAC-gamma serine/threonine-protein kinase (Homo sapiens) (UniProt Q9Y243); conditions: at 10 µM
# [5] = target: Protein kinase C beta type (Homo sapiens) (UniProt P05771); conditions: at 1 µM
# Chain of Protein kinase C beta type (Homo sapiens) (P05771 2-671 limits assumed): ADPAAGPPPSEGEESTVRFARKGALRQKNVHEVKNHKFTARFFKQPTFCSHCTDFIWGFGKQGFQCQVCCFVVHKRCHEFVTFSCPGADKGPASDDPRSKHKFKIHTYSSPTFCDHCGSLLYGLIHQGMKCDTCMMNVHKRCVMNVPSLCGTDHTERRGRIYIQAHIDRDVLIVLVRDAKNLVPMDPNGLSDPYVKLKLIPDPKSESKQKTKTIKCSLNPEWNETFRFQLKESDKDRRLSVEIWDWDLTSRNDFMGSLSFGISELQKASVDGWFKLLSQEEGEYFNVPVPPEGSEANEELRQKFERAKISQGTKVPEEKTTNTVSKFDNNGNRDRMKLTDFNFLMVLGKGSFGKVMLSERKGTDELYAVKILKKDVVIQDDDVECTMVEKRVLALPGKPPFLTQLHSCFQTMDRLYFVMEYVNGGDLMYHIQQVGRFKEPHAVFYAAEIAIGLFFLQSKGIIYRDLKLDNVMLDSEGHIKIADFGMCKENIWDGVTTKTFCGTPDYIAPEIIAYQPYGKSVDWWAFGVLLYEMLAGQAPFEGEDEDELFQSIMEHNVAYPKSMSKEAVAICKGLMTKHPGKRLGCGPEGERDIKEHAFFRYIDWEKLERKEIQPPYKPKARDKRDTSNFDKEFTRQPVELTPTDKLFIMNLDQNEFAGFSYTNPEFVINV
# [6] = target: Protein kinase C beta type (Homo sapiens) (UniProt P05771); conditions: at 10 µM
# [7] = target: Protein kinase C gamma type (Homo sapiens) (UniProt P05129); conditions: at 1 µM
# [8] = target: Protein kinase C gamma type (Homo sapiens) (UniProt P05129); conditions: at 10 µM
# [9] = target: Platelet-derived growth factor receptor alpha (Homo sapiens) (UniProt P16234); conditions: at 10 µM
# Chain of Platelet-derived growth factor receptor alpha (Homo sapiens) (P16234 whole entry): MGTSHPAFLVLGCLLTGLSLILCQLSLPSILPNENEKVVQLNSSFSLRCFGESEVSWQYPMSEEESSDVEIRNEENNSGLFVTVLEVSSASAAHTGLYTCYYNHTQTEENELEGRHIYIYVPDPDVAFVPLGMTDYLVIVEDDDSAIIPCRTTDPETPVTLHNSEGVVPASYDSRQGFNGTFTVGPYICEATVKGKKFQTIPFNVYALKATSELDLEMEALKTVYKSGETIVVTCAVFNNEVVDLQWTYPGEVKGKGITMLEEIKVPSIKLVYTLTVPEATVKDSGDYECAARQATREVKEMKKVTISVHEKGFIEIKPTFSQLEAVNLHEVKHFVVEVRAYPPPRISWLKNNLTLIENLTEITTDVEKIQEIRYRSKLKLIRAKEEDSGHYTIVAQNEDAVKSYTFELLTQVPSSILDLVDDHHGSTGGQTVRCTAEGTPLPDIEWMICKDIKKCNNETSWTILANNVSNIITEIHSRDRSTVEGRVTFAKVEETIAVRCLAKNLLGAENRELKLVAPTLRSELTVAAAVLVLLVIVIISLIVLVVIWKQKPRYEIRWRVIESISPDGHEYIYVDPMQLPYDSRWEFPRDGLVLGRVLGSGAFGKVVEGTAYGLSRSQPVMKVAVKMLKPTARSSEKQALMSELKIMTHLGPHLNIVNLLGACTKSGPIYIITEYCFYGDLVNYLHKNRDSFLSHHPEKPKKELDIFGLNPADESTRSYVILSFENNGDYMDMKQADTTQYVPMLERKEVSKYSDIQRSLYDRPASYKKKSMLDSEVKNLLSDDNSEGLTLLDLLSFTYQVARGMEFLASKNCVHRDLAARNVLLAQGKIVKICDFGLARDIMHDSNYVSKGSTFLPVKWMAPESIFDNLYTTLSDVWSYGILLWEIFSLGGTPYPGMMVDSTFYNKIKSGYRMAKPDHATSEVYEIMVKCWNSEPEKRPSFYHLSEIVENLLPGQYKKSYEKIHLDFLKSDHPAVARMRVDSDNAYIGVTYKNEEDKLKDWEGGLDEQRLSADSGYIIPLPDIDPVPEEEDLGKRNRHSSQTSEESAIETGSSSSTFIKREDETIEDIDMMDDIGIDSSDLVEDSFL
# [10] = target: Platelet-derived growth factor receptor beta (Homo sapiens) (UniProt P09619); conditions: at 10 µM
# Chain of Platelet-derived growth factor receptor beta (Homo sapiens) (P09619 whole entry): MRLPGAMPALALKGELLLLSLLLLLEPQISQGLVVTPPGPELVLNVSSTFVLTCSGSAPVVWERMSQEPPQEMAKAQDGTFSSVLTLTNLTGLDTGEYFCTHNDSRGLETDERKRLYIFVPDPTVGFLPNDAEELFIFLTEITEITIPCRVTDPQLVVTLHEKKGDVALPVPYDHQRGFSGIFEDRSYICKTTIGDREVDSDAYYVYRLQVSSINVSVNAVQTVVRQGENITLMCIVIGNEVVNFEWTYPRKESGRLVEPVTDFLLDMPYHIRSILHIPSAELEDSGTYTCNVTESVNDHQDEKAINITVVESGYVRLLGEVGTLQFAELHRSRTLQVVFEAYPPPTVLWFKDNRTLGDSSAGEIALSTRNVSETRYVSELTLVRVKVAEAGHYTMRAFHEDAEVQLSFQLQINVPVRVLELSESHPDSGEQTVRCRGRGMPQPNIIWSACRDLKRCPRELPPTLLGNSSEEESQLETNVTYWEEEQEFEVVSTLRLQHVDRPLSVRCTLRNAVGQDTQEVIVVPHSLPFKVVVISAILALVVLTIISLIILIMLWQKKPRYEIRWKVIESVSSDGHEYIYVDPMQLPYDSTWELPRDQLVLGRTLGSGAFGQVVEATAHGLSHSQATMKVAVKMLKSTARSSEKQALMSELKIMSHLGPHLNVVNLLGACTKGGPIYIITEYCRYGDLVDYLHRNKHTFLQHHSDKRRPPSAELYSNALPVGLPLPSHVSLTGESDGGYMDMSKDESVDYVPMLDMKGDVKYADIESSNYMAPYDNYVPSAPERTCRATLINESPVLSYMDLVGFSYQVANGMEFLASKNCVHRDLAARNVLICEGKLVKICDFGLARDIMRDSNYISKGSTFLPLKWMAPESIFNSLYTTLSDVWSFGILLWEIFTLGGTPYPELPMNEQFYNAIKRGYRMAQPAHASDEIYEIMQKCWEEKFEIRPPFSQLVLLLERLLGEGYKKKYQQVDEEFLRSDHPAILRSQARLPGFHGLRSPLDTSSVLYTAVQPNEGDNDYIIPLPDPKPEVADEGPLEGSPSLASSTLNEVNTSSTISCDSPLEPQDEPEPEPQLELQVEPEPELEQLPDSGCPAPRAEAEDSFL
# [11] = target: T1, 3-phosphoinositide-dependent protein kinase 1 (Homo sapiens); conditions: at 1 µM
# [12] = target: cAMP-dependent protein kinase catalytic subunit alpha (Homo sapiens) (UniProt P17612); conditions: at 1 µM
# [13] = target: cAMP-dependent protein kinase catalytic subunit alpha (Homo sapiens) (UniProt P17612); conditions: at 10 µM
# [14] = target: Protein kinase C alpha type (Homo sapiens) (UniProt P17252); conditions: at 1 µM
# [15] = target: Protein kinase C alpha type (Homo sapiens) (UniProt P17252); conditions: at 10 µM
# [16] = target: Protein kinase C beta type (Homo sapiens) (UniProt P05771); conditions: at 1 µM; remark: listed apart in the source
# [17] = target: Protein kinase C beta type (Homo sapiens) (UniProt P05771); conditions: at 10 µM; remark: listed apart in the source
# [18] = target: Protein kinase C delta type (Homo sapiens) (UniProt Q05655); conditions: at 1 µM
# Chain of Protein kinase C delta type (Homo sapiens) (Q05655 whole entry, looked up): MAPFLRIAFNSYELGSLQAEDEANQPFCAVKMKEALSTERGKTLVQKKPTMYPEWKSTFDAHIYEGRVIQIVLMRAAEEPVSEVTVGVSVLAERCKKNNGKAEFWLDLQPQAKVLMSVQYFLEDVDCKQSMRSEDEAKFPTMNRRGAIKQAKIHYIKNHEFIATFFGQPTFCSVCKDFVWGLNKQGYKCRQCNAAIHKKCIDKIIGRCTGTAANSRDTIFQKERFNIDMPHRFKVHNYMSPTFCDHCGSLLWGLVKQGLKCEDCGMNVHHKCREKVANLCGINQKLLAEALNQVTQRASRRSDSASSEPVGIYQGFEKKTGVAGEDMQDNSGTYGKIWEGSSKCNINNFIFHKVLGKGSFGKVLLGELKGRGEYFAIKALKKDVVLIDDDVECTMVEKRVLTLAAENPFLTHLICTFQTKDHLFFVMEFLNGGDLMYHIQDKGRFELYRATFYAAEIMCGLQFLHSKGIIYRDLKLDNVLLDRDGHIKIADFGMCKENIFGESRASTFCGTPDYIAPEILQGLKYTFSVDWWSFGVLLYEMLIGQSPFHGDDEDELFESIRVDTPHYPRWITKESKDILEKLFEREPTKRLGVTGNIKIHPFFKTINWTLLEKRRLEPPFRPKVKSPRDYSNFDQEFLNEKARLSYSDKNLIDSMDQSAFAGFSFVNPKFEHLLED
# [19] = target: Platelet-derived growth factor receptor beta (Homo sapiens) (UniProt P09619); conditions: at 1 µM
# [20] = target: RAC-gamma serine/threonine-protein kinase (Homo sapiens) (UniProt Q9Y243); conditions: at 1 µM
smiles,measurement,setting,value
COc1cc2ncnc(Nc3cccc(Cl)c3)c2cc1OC,residual activity,[1],86%
c1ccc2c(-c3ccncc3)c[nH]c2c1,residual activity,[1],103%
same,residual activity,[2],104%
O=C1NC(=O)C(c2cn(CCCn3ccnc3)c3ccccc23)=C1Nc1ccccc1,residual activity,[1],104%
same,residual activity,[2],102%
CC(C)[C@H](CO)Nc1nc(Nc2cccc(Cl)c2)c2ncn(C(C)C)c2n1,residual activity,[3],97%
same,residual activity,[4],84%
same,residual activity,[5],120%
same,residual activity,[6],96%
same,residual activity,[7],102%
same,residual activity,[8],101%
Ic1cccc(CSc2nnc(-c3ccncc3)o2)c1,residual activity,[1],116%
O=C1Nc2ccc3ncsc3c2/C1=C/c1c[nH]cn1,residual activity,[9],20%
same,residual activity,[10],29%
same,residual activity,[11],31%
same,residual activity,[3],6%
same,residual activity,[12],25%
same,residual activity,[13],5%
same,residual activity,[1],99%
same,residual activity,[2],106%
same,residual activity,[4],30%
same,residual activity,[14],67%
same,residual activity,[15],18%
same,residual activity,[16],55%
same,residual activity,[17],12%
same,residual activity,[5],67%
same,residual activity,[6],43%
same,residual activity,[7],69%
same,residual activity,[8],21%
same,residual activity,[18],15%
O=[N+]([O-])/C=C/c1ccc2c(c1)OCO2,residual activity,[9],105%
same,residual activity,[19],94%
same,residual activity,[10],97%
same,residual activity,[11],106%
same,residual activity,[3],96%
same,residual activity,[12],124%
same,residual activity,[1],100%
same,residual activity,[2],110%
same,residual activity,[20],125%
same,residual activity,[4],106%
same,residual activity,[14],111%
same,residual activity,[15],111%
same,residual activity,[16],113%
same,residual activity,[6],106%
same,residual activity,[7],103%
same,residual activity,[8],67%
same,residual activity,[18],99%
Cc1cccc(-c2[nH]c(C(C)(C)C)nc2-c2ccc3c(c2)OCO3)n1,residual activity,[1],100%
same,residual activity,[2],107%
COc1cc(OC)c(/C=C2\C(=O)Nc3ccccc32)c(OC)c1,residual activity,[9],69%
same,residual activity,[12],100%
same,residual activity,[13],91%
same,residual activity,[20],103%
same,residual activity,[4],80%
same,residual activity,[16],105%
same,residual activity,[17],103%
same,residual activity,[5],103%
same,residual activity,[6],101%
same,residual activity,[7],98%
O=Nc1c(-c2c(O)[nH]c3ccccc23)[nH]c2ccccc12,residual activity,[1],107%
same,residual activity,[2],98%
CCn1cnc2c(Nc3cccc(Cl)c3)nc(N[C@@H]3CCCC[C@@H]3N)nc21,residual activity,[9],86%
same,residual activity,[10],76%
same,residual activity,[3],84%
same,residual activity,[20],94%
same,residual activity,[4],61%
same,residual activity,[14],89%
same,residual activity,[15],58%
same,residual activity,[16],98%
same,residual activity,[17],85%
same,residual activity,[5],99%
same,residual activity,[6],92%
same,residual activity,[7],81%
same,residual activity,[8],45%
same,residual activity,[18],86%
COc1ccc2c(c[n+](C)c3c4cc5c(cc4ccc23)OCO5)c1OC,residual activity,[12],98%
same,residual activity,[13],73%
same,residual activity,[1],98%
same,residual activity,[2],110%
same,residual activity,[20],82%
same,residual activity,[4],63%
same,residual activity,[14],110%
same,residual activity,[15],100%
same,residual activity,[5],87%
c1ccc(-c2n[nH]cc2-c2ccnc3ccccc23)nc1,residual activity,[1],96%
O=C(CCCc1ccc(-c2ccccc2F)cc1)Nc1ccc(O)cc1,residual activity,[1],103%
same,residual activity,[2],105%
C[S+]([O-])c1ccc(-c2nc(-c3ccc(F)cc3)c(-c3ccncc3)[nH]2)cc1 (centres undefined),residual activity,[9],108%
same,residual activity,[19],120%
same,residual activity,[10],120%
same,residual activity,[11],117%
same,residual activity,[3],107%
same,residual activity,[12],105%
same,residual activity,[1],102%
same,residual activity,[2],105%
same,residual activity,[20],117%
same,residual activity,[4],75%
same,residual activity,[14],107%
same,residual activity,[15],90%
same,residual activity,[16],101%
same,residual activity,[17],70%
same,residual activity,[5],104%
same,residual activity,[6],75%
same,residual activity,[7],104%
same,residual activity,[8],103%
same,residual activity,[18],105%
CC(C)(C)c1cc(C=C(C#N)C#N)cc(Br)c1O,residual activity,[9],106%
same,residual activity,[19],103%
same,residual activity,[10],103%
same,residual activity,[11],102%
same,residual activity,[1],98%
same,residual activity,[2],102%
same,residual activity,[20],106%
same,residual activity,[4],97%
same,residual activity,[14],106%
same,residual activity,[16],106%
same,residual activity,[17],97%
same,residual activity,[5],108%
same,residual activity,[6],108%
same,residual activity,[7],98%
same,residual activity,[8],103%
same,residual activity,[18],98%
CCCC(=O)Oc1ccc2[nH]c(C(=O)c3cc4ccccc4[nH]3)cc2c1,residual activity,[1],97%
COc1ccc2c(c1)/C(=C/c1cnc[nH]1)C(=O)N2,residual activity,[9],82%
same,residual activity,[11],76%
same,residual activity,[3],20%
same,residual activity,[18],96%
COC(=O)[C@@]1(O)C[C@H]2O[C@]1(C)n1c3ccccc3c3c4c(c5c6ccccc6n2c5c31)C(=O)NC4,residual activity,[9],8%
same,residual activity,[19],46%
same,residual activity,[10],8%
same,residual activity,[11],-1%
same,residual activity,[3],0%
same,residual activity,[12],7%
same,residual activity,[13],3%
same,residual activity,[1],101%
same,residual activity,[2],37%
same,residual activity,[20],11%
same,residual activity,[4],3%
same,residual activity,[14],19%
same,residual activity,[15],0%
same,residual activity,[16],53%
same,residual activity,[17],13%
same,residual activity,[5],67%
same,residual activity,[6],18%
same,residual activity,[7],19%
same,residual activity,[8],2%
same,residual activity,[18],18%
O=C1NC(=O)c2cc(Nc3ccc(F)cc3)c(Nc3ccc(F)cc3)cc21,residual activity,[1],101%
same,residual activity,[2],107%
Nc1nc(Nc2ccc(S(N)(=O)=O)cc2)nn1C(=S)Nc1c(F)cccc1F,residual activity,[1],122%
O=C1NC(=O)c2c1c1c3ccccc3n3c1c1c2c2ccccc2n1C1CCC3O1,residual activity,[9],81%
same,residual activity,[19],90%
same,residual activity,[10],86%
same,residual activity,[11],27%
same,residual activity,[3],4%
same,residual activity,[12],70%
same,residual activity,[13],68%
same,residual activity,[20],96%
same,residual activity,[4],84%
same,residual activity,[14],96%
same,residual activity,[16],95%
same,residual activity,[17],91%
same,residual activity,[7],92%
same,residual activity,[8],96%
